HPGD inh: qHTS Assay for Inhibitors of HPGD (15-Hydroxyprostaglandin Dehydrogenase); purified HPGD, NADH fluorescence kinetic, PGE2 substrate; Potency, µM, actives largely listed as inhibitors; actives 4.3% (n = 150,000)
Target sequence (P15428 whole entry, looked up): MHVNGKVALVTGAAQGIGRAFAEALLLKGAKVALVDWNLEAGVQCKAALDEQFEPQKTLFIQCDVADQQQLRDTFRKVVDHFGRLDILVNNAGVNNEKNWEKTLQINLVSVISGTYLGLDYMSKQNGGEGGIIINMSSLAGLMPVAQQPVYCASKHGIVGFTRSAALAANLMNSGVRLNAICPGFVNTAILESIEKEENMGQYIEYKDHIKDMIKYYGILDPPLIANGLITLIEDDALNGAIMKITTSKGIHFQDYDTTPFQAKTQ
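20 nM HPGD preincubated 15 min at room temperature with compound in 50 mM Tris-HCl pH 8, 0.01% Tween 20. Started with 1 mM NAD+ and 30 uM prostaglandin E2; NADH fluorescence (360/450 nm) read 5 times over 30-s intervals, last minus first.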
HTT cytoprotect: qHTS Multiplex Assay to Identify Dual Action Probes in a Cell Model of Huntington: Cytoprotection (ATP); PC12 HTT-Q103 induced, cytoprotection, ATP luminescence, 40 h; actives 0.14% (n = 230,000); Potency, µM (highest dose often 56.4 µM), actives largely listed as activators; active means well fitted curve in the direction sought with a large enough effect; inconclusive means small, poorly fitted or top-dose-only effect, or another doubt; inactive means no such curve, though single readings can be large; an effect the other way counts as inactive or inconclusive; further: nearly all actives have a fitted effect of over 45% in size
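Cells were plated at 1500 per well in phenol red-free DMEM with 5% equine and 5% calf serum. Tebufenozide (100 nM final) and compounds were added, then ATPlite reagent, and luminescence was read.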
ALDH1A1 block: qHTS Assay for Inhibitors of Aldehyde Dehydrogenase 1 (ALDH1A1); Purified ALDH1A1, NADH fluorescence, propionaldehyde substrate; Potency, µM (highest dose often 75.3 µM), actives largely listed as inhibitors; actives 7.3% (n = 220,000); AID 1030, 2008
RGS12 GoLoco inh: qHTS Assay for Inhibitors of RGS12 GoLoco Motif Activity (Red Fluorophore) | Gai1:RGS12 GoLoco peptide FP, rhodamine, 10 min | Potency, µM (top dose mostly 61.6 µM), actives largely listed as inhibitors | actives 0.44% (n = 230,000) | AID 880, 2007; active means well fitted inhibition curve with a large enough effect, not every such curve was filed as active; inactive means no such curve, though single readings can be large or run the other way; further: nearly all actives have a fitted effect of over 30% in size
Target sequence (P63096 whole entry, looked up): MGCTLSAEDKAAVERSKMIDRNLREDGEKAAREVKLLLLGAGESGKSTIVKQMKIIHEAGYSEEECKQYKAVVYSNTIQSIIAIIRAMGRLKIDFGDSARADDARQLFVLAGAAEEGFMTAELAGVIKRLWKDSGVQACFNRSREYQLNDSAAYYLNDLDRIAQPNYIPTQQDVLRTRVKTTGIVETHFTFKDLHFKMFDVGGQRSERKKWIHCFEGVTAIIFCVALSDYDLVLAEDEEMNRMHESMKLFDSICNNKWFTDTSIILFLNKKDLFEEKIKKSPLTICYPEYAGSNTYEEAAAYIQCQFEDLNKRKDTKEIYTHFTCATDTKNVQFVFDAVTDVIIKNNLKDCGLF
HttQ103 aggreg: qHTS Multiplex Assay to Identify Dual Action Probes in a Cell Model of Huntington: Aggregate Formation (GFP). Potency, µM (series often up to 46.1 µM), usual class: inhibitors. actives 1.1% (n = 220,000). AID 1688, 2009. PC12 HttQ103-GFP aggregates, Acumen cytometry, 40 h; active means well fitted curve in the direction sought with a large enough effect; inconclusive means small, poorly fitted or top-dose-only effect, or another doubt; inactive means no such curve, though single readings can be large; an effect the other way counts as inactive or inconclusive; further: nearly all actives have a fitted effect of over 60% in size
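Aggregates are detected as GFP objects 1–25 µm with signal 6 STDEV over background in lysates of induced PC12 cells. These carry Huntingtin exon 1 with 103 glutamines fused to GFP under an ecdysone promoter; compounds titrated.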
PNC assembly inh: High Content Assay for Compounds that inhibit the Assembly of the Perinucleolar Compartment; PC3M PTB-GFP, PNC prevalence imaging, 16 h; hits give low values; activity change (PNC), negative = inhibition, % at 10 µM; actives 3.1% (n = 140,000); AID 2417, 2010;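 active means readout at or below -70, meaning at least 70% loss of cells showing the perinucleolar compartment, a nuclear body marking cancer cells; inconclusive means readout between -30 and a set limit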
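Read-out is percentage of cells bearing a perinucleolar compartment, from automated 20x imaging of fixed, Hoechst-stained PC3M PTB-GFP cells. Cells were seeded 4 h, then exposed 16 h to compound (23 nl of library stock) in duplicate plates.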
Numbers stand for hits; i = inactive; ? = inconclusive; nt = no result shown; ! = a repeat was not active; [ ] = another dose, or the depositor's remark. The list is not random: actives were taken first. Their share in the collection is about 11%. Unless noted, the call rests on the fitted dose curve; in most records, active means well fitted inhibition curve with a large enough effect (not every such curve was filed as active); inconclusive means small, poorly fitted or top-dose-only effect, or another doubt; inactive means no such curve, though single readings can be large or run the other way.

SMILES | HPGD inh | HTT cytoprotect | ALDH1A1 block | RGS12 GoLoco inh | HttQ103 aggreg | PNC assembly inh
CC(=O)CSc1nnc(-c2cnccn2)n1-c1ccccc1 | i | i[10 µM] | i | i | i | i
CN(C)c1ccnc(Oc2ccccc2)c1C#N | ? | i | ? | i | i | i
N#C/C(=C\c1cc([N+](=O)[O-])c(N2CCOCC2)cc1N1CCOCC1)c1nc2ccccc2[nH]1 | 14.1µM | i[10 µM] | i | i | i | i
CC1Cc2ccccc2N1C(=O)CSc1nc2ccccc2s1 (stereo not drawn) | i | ? | i | i | i | ?
CCOC(=O)c1cnn2c(N)c(C#N)cnc12 | nt | i | ? | i | i[9.22 µM] | nt
Cc1cccc(N2C(=O)C3C4CC(=O)C(c5ccccc54)C3C2=O)c1C (stereo not drawn) | nt | nt | i | i | nt | nt
CCCN(C#N)c1nc(NCC)nc(NC(C)C)n1 | i | i | 10µM | i | i | i
COc1ccccc1CCn1c(=O)c(-c2ccc(F)c(F)c2)nc2cncnc21 | nt | i | i | i | nt | nt
COc1ccc(CCNC(=O)CSc2ccc(-c3ccco3)nn2)cc1 | nt | i | 3.2µM | i | i | nt
CCC1=C(OC(=O)N(CC)CC)N2C(=O)OC(=NCCOC)[C@]2(C)[C@H]2C1=CC[C@H]1C(=O)N(C)C(=O)[C@H]12 | i | i | i | i | nt | nt
CC1=C([N+](=O)[O-])C(c2ccccc2)C2=C(N1)c1ccccc1C2=O (stereo not drawn) | 22µM | i | ? | i | i | ?
CC1(OC(=O)C2CCCC2)C(=O)C=C2C=C(c3ccsc3)N(c3ccc(CO)cc3)C=C2C1=O (stereo not drawn) | i | i[10 µM] | i[13.5 µM] | i[14.2 µM] | nt | nt
CCC(=O)Nc1ccc(N2CCCCC2)c(C(=O)Nc2ccccc2C)c1 | i | i | ? | i | i | ?
FC(F)(F)c1cccc(Cc2noc(CN3CCCC(CN4CCCC4)C3)n2)c1 (stereo not drawn) | nt | i[10 µM] | i | i | i[9.22 µM] | nt
CC12C=C(/C=C/C=C/c3ccccc3)C(C)(C1)C(/C=C/c1ccccc1)CC2=O (stereo not drawn) | nt | i[10 µM] | ? | nt | nt | nt
CC1CCN(C(=O)c2ccc(SCc3ccccc3F)c([N+](=O)[O-])c2)CC1 | 25µM | i[10 µM] | ? | i | i | i
CCCc1cc(=O)[nH]c(-n2[nH]c3c(c2=O)CCCC3)n1 | 22.4µM | i | 23.8µM | i | i | i
Cc1cc2ccccc2n1CCNC(=O)c1ccc(S(=O)(=O)N2CCOCC2)cc1 | i | i | 10µM | i | ? | ?
COc1ccc(CCC(C)Nc2cccc(F)c2)cc1 (stereo not drawn) | i | i | 10µM | i | i | i
CC(/C=C/C(=O)NO)=C\[C@@H](C)C(=O)c1ccc(N(C)C)cc1 | i | i | 28µM! | i | nt | nt
CC(O)c1c(OCc2ccccc2)ncnc1OCc1ccccc1 (stereo not drawn) | ? | i | ? | i | ? | i
CCC1=C(C[C@H]2NCCc3ccccc32)C[C@@H]2c3cc(OC)c(OC)cc3CCN2C1 | i | i[10 µM] | i[13.5 µM] | i[14.2 µM] | nt | nt
CCCCCN=c1ccn(Cc2ccccc2)c2ccccc12 | i | i | i | i | nt | nt
O=C(c1ccc(NS(=O)(=O)c2ccccc2)cc1)N1CCCC1 | 17.8µM | i[0.074 µM] | ? | i | i | ?
Cc1cc(C)nc(SCc2nnc(SCC(=O)Nc3nc(-c4ccccc4)cs3)n2C)n1 | i | i[10 µM] | i | i | i | i
SMILES | HPGD inh | HTT cytoprotect | ALDH1A1 block | RGS12 GoLoco inh | HttQ103 aggreg | PNC assembly inh
CCOC(=O)N1CCC(NC(=O)C2CCC(CNS(=O)(=O)c3ccc(OC)cc3)CC2)CC1 (stereo not drawn) | i | i | i | i | i | i
C/C(=N\Nc1ccc(S(=O)(=O)Nc2ccccc2)cc1[N+](=O)[O-])c1ccncc1 | nt | i | i | i | i | nt
N#CC(=C=[N-])c1nc2ccccc2nc1-[n+]1cccc(NC(=O)c2ccc(F)cc2)c1 | nt | i[10 µM] | i | i | i[9.22 µM] | nt
Cc1c(NC2=C(Cl)C(=O)N(c3ccccc3)C2=O)c(=O)n(-c2ccccc2)n1C | i | i | ? | i | i | i
Cc1ccc2cc(C(c3nnnn3C3CCCC3)N3CCN(c4ccccc4)CC3)c(=O)[nH]c2c1 (stereo not drawn) | i | i[10 µM] | 8.91µM | i | i | i
NC(=O)c1ccsc1NC(=O)CSc1nnc(Nc2ccccc2)s1 | nt | i[10 µM] | i | i | i | nt
CN(C)CCCNCCCN | i | i | i | i | nt | nt
COCCNC(C(=O)Nc1cc(Cl)cc(Cl)c1)c1ccccc1 (stereo not drawn) | i | i | 14µM | i | i | i
Cn1cnc([N+](=O)[O-])c1Sc1nc2ccccc2[nH]1 | nt | i[10 µM] | 20µM | i | i[9.22 µM] | nt
COc1ccc(NC2=C(NCCO)C(=O)c3ccccc3C2=O)cc1 | i | i[10 µM] | 11.2µM | i | i | ?
COc1ccc(OC)c(N/C=C2/CCCCC2=O)c1 | 18µM | i | ? | i | i | i
CN(C)C(=O)c1ccc(-c2nc(N3CCOCC3)c3ccccc3n2)cc1 | nt | i | ? | i | nt | nt
CCC1=Nc2ccccc2NC2=C1C(=O)CCC2 | i | i | 11µM | i | i | i
COc1ccc(C(C)=O)cc1COC(=O)c1ccc(S(=O)(=O)N(C)C)cc1 | nt | ? | 7.1µM | i | i | nt
CN(C)CC(C)(C)CNC(=O)c1ccc(-n2c(=O)c(=O)[nH]c3ccccc32)cc1 | i | nt | i | nt | nt | nt
CC(=O)C1C(=O)CC(C)(O)C(C(C)=O)C1c1ccc(N(C)C)cc1 (stereo not drawn) | i | i | 3.2µM | i | i | ?
COCCn1c(-c2ccccc2)nc2ccccc21 | ? | nt | i | i | i | -113.4
O=S(=O)(NC1CCCC1)c1ccc(S(=O)(=O)N2CCc3ccccc32)cc1 | i | i[10 µM] | 32µM | i | 11µM | i
C[C@H]1[C@H](C)OC(=O)C[C@H](O)C[C@H](O)C[C@H](O)CC[C@H](O)[C@H](O)CC(=O)C[C@H](O)[C@H](C(=O)O)[C@H](O)C[C@H](O[C@@H]2O[C@@H](C)[C@H](O)[C@@H](N)[C@@H]2O)C=CC=CC=CC=CCCC=CC=C[C@@](C)(O)[C@H]1O | i | i[10 µM] | i[13.5 µM] | i[14.2 µM] | nt | nt
Clc1ccccc1-c1nn2c(COc3ccccc3)nnc2s1 | 28µM | i[0.074 µM] | 20µM | i | ? | i
COc1ccc(S(=O)(=O)N2CCCCC2)cc1 | i | i | i | i | i | i
COC(=O)c1cc2occc2n1Cc1c(F)cccc1Cl | i | i | 13µM | i | i | i
Cn1c(SCC(=O)N2c3ccccc3Sc3ccc(Cl)cc32)nnc1-c1ccco1 | i | i[10 µM] | ? | i | i | i
Cc1cc(NC(=O)c2cccc(Oc3ccccc3)c2)n[nH]1 | nt | i | i | i | i | nt
CC1Cc2ccccc2N1C(=O)c1ccc(N2CCCCC2)c([N+](=O)[O-])c1 (stereo not drawn) | i | i[10 µM] | 22.4µM | i | ? | i

Bioassay records from PubChem BioAssay.
